Experimental data from PubChem BioAssay AID463173 (ICCB-Longwood Screening Facility, Harvard Medical School, 2010).
Screen size: about 52,000 compounds; about 4,300 (8.3%) were called active. The full list was thinned out, with actives kept by preference. Unmarked numbers belong to inactive results. Cut-off read from the data, not from the text of the source: active = survival mostly below about 52% (no sharp cut-off); inactive = mostly above about 56%.

Test system: DeltatarO mutant
Assay: growth inhibition of S. aureus wild type versus tarO mutant, primary screen, teichoic acid synthesis inhibitors, RN4220, OD600 (AID 463173)
Conditions: OD600, 18 h, hits give low values, screened at 18.75 µg/mL (by protocol)

First: Cc1ccc(NC(=O)c2cnc(SCC(=O)Nc3cc(C)on3)n(C)c2=O)cc1
Second: Cc1cccc(-n2ccnc2SCC(=O)Nc2nc3ccccc3s2)c1
The survival of the first is lower: 88% for the first, 93% for the second.

Compared with COc1ccc(CCn2c3c(c(=O)[nH]c2=O)C(NC(=O)c2ccccc2F)(C(F)(F)F)C(=O)N3)cc1OC (centres undefined), COc1ccc(CCNC(=O)CCCCn2c(=O)c3ccccc3n(Cc3cc(C)ccc3C)c2=O)cc1OC is higher in survival: 60% for the first, 108% for the second.

First: COc1ccc(N(Cc2cc3ccccc3[nH]c2=O)C(=O)c2cccc(Cl)c2)cc1
Second: COc1ccc(N(C(=O)c2ccc(C)cc2)S(=O)(=O)c2ccc(Cl)cc2)cc1
The survival of the first is higher: 87% for the first, 76% for the second.

Compared with Cc1ccc(N2CC(c3nnc(Cc4ccc(Cl)cc4)o3)CC2=O)cc1 (centres undefined), O=C1CC(c2nnc(Cc3ccc(F)cc3)o2)CN1c1ccccc1 (centres undefined) is higher in survival: 48% for the first, 134% for the second.

Compared with COc1ccc(S(=O)(=O)Nc2cccc(-c3ccc(N4CCCCCC4)nn3)c2)c(OC)c1, COc1ccc(NC(=O)c2cc(S(=O)(=O)N3CCOCC3)ccc2OC)cc1 is higher in survival: 74% for the first, 89% for the second.

Compared with COc1ccc(Cn2ccc3nc(C)c(C(=O)N4CCN(c5cccc(OC)c5)CC4)cc3c2=O)cc1, COc1cccc(NC(=O)CC(=O)Nc2ccc3nc4n(c(=O)c3c2)CCCCC4)c1 is higher in survival: 81% for the first, 96% for the second.

Going from Cc1cccc(C(=O)Nc2ccccc2OCc2cc(=O)n3cc(C)ccc3n2)c1 to Cc1ccc2nc(COc3ccccc3NC(=O)c3ccccc3F)cc(=O)n2c1, the survival rises from 60% to 85%.

Going from Cc1ccc2nc(COc3cccc(NC(=O)c4ccccc4Cl)c3)cc(=O)n2c1 to CCC(=O)Nc1cccc(OCc2cc(=O)n3cc(C)ccc3n2)c1, the survival falls from 75% to 55%.

Compared with Cc1ccc(Cl)cc1NC(=O)Nc1cccc(OCc2cc(=O)n3ccccc3n2)c1, O=C(COc1ccc(F)cc1)Nc1cccc(OCc2cc(=O)n3ccccc3n2)c1 is higher in survival: 72% for the first, 102% for the second.

Going from CCc1ccc(NC(=O)CSc2cn(CC(=O)N3CCCC3)c3ccccc23)cc1 to O=C(Cn1ncn2c(cc3ccccc32)c1=O)NCc1ccc(F)cc1, the survival rises from 97% to 104%.

Going from COc1ccc(C)cc1S(=O)(=O)NCC(c1ccc(N(C)C)cc1)N1CCc2ccccc21 (centres undefined) to Cc1ccc(S(=O)(=O)N2CCCc3cc(NC(=O)c4c(F)cccc4F)ccc32)cc1, the survival rises from 55% to 73%.

First: Cc1ccc(NC(=O)/C=C/c2ccc(C)o2)c(C)c1
Second: Cc1ccc(/C=C/C(=O)Nc2ccccc2C(N)=O)o1
The survival of the first is lower: 46% for the first, 64% for the second.

Going from CCOC(=O)c1cc(-c2ccccc2)n(CCC(=O)Nc2ccc(Cl)c(C(F)(F)F)c2)c1C to Cc1cccc(OCC(=O)Nc2ccccc2C(=O)OCc2cc(=O)n3ccsc3n2)c1, the survival falls from 102% to 77%.

CN(C)S(=O)(=O)c1ccc(S(=O)(=O)N(Cc2ccccc2F)C2CC2)cc1 and CC(=O)Nc1ccc(S(=O)(=O)N2CCC(NC(=O)Nc3cccc(F)c3)CC2)cc1 are the same in survival: 91% for the first, 91% for the second.

Compared with Cc1oc2ncn(C)c(=O)c2c1C(=O)NCCCN(Cc1ccccc1)C(C)C, CCN(CCCNC(=O)c1c(C)oc2ncn(CC(C)C)c(=O)c12)Cc1ccccc1 is higher in survival: 72% for the first, 83% for the second.

Compared with O=C(CSc1ncn(-c2ccccc2)n1)c1ccc(Cl)cc1, CCN1C(C(=O)c2ccccc2)=C(OC(=O)c2ccc(Cl)cc2)c2ccccc2S1(=O)=O is lower in survival: 74% for the first, 50% for the second.

Going from COC(=O)CN1C(C(=O)c2ccccc2)=C(OC(=O)c2ccc(F)cc2)c2ccccc2S1(=O)=O to COC(=O)CN1C(C(=O)c2ccccc2)=C(OC(=O)c2ccccc2)c2ccccc2S1(=O)=O, the survival falls from 56% to 49%.

Going from CCN1C(C(=O)c2ccccc2)=C(OC(=O)C(C)C)c2ccccc2S1(=O)=O to CCCCC(=O)OC1=C(C(=O)c2ccccc2)N(CC)S(=O)(=O)c2ccccc21, the survival falls from 67% to 52%.

First: CCCN1C(C(=O)c2ccccc2)=C(OC(=O)C(C)(C)C)c2ccccc2S1(=O)=O
Second: CCOC(=O)CN1C(C(=O)c2ccccc2)=C(OC(=O)C(C)(C)C)c2ccccc2S1(=O)=O
The survival of the first is lower: 53% for the first, 58% for the second.

Going from CCCN1C(C(=O)c2ccccc2)=C(OC(=O)c2ccc(C)cc2)c2ccccc2S1(=O)=O to CCCN1C(C(=O)c2ccccc2)=C(OC(=O)c2ccc(OC)cc2)c2ccccc2S1(=O)=O, the survival rises from 52% to 56%.

Compared with CCCCCN1C(C(=O)c2ccccc2)=C(NC(C)=O)c2ccccc2S1(=O)=O, CCCCC(=O)OC1=C(C(=O)c2ccccc2)N(C)S(=O)(=O)c2ccccc21 is higher in survival: 58% for the first, 104% for the second.

Compared with CCCCN(CCCC)C1=C(C(=O)c2ccccc2)N(C)S(=O)(=O)c2ccccc21, CCOC(=O)CN1C(C(=O)c2ccccc2)=C(OC(=O)c2ccccc2)c2ccccc2S1(=O)=O is lower in survival: 72% for the first, 56% for the second.

Compared with CN(CC(=O)Nc1cccc(C(F)(F)F)c1)S(=O)(=O)c1ccc2[nH]c3c(c2c1)CCCC3, Cc1ccc(S(=O)(=O)CC(=O)Nc2sc3c(c2C#N)CCCC3)cc1 is higher in survival: 94% for the first, 119% for the second.

Compared with CC(=O)N1CCc2cc(C(=O)C[n+]3ccccc3)ccc21, CC(=O)N1CCc2cc(S(=O)(=O)NC(CC(C)C)C(=O)NCCc3ccccc3)ccc21 (centres undefined) is lower in survival: 91% for the first, 78% for the second.

First: C=CCNC(=O)CN1CCC(n2c(C)nc3cc(C(F)(F)F)ccc32)CC1
Second: CC1CCCN(CNC(=O)c2ccccc2)C1 (centres undefined)
The survival of the first is higher: 95% for the first, 92% for the second.

Compared with O=C(COc1ccccc1)Nc1ccc(S(=O)(=O)N(Cc2ccccc2)c2ccccc2)cc1, O=C(/C=C/c1ccco1)Nc1ccc(-c2cc3ccccc3oc2=O)cc1 is lower in survival: 61% for the first, 50% for the second.

Going from COc1cc(CNCCCSc2nnnn2C)cc(Br)c1OC to COc1ccccc1NC(=O)Cn1nnc(C(=O)NCc2ccc3c(c2)OCO3)c1N, the survival rises from 81% to 103%.

First: CCOC(=O)Cn1c(=O)oc2cc(S(=O)(=O)N3CCN(c4ccc(F)cc4)CC3)ccc21
Second: Cc1ccc(S(=O)(=O)N2CCOCC2)cc1C(=O)Nc1ccccc1C(=O)O
The survival of the first is higher: 117% for the first, 83% for the second.

Going from CSc1cccc(-c2nnc(NC(=O)c3ccc4c(c3)OCCO4)o2)c1 to CC1=C(C(=O)Nc2ccc(C)cc2C)C(c2cccn2C)n2ncnc2N1 (centres undefined), the survival rises from 72% to 91%.

First: Cc1ccc(C)c(N2CCN(C(=O)NCc3noc4ccccc34)CC2)c1
Second: O=C(NCc1noc2ccccc12)N1CCN(c2ccccc2)CC1
The survival of the first is higher: 51% for the first, 44% for the second.

Going from O=C(O)CCC(=O)N1CCN(Cc2ccc3c(c2)OCO3)CC1 to Cc1ccc(NS(=O)(=O)c2c(C(=O)N3CCCCCC3)c(C)n(C)c2C)cc1F, the survival rises from 75% to 83%.

Compared with COc1ccc(-c2nnn(CC(=O)Nc3sc4c(c3C#N)CCCC4)n2)cc1, CC(C)CCOc1ccc(C(=O)Nc2sc3c(c2C#N)CCCCC3)cc1 is higher in survival: 98% for the first, 127% for the second.

Going from N#Cc1c(N2C(=O)C3C4C=CC(C4)C3C2=O)sc2c1CCCC2 (centres undefined) to N#Cc1c(N)sc2c1CCCC2, the survival rises from 71% to 103%.

Going from CCCCNCc1cccn1-c1sc2c(c1C#N)CCCC2 to N#Cc1c(-n2ncnc2-c2cccc(Cl)c2)sc2c1CCCCC2, the survival falls from 109% to 61%.

Going from Cc1ccc(S(=O)(=O)CC(=O)Nc2sc3c(c2C#N)CCCCC3)cc1 to CCCCOc1ccccc1C(=O)N(Cc1ccc(C)o1)C1CCS(=O)(=O)C1 (centres undefined), the survival falls from 72% to 71%.

In the case of Cc1ccc(N2CC(c3nnc(Cc4ccc(F)cc4)o3)CC2=O)cc1 (centres undefined), the survival was 24% (active).
Cc1ccc2nc(COc3cccc(NC(=O)Nc4ccc(C)c(Cl)c4)c3)cc(=O)n2c1 was tested, and the survival was 25% (active).
In the case of Cc1ccc2nc(COc3ccccc3NC(=O)c3ccc(F)cc3)cc(=O)n2c1, the survival was 20% (active).
In the case of O=C(Nc1cccc(OCc2cc(=O)n3ccccc3n2)c1)Nc1cccc(C(F)(F)F)c1, the survival was -4% (active).
For COc1ccc(OC)c(NC(=O)/C=C/c2ccc(C)o2)c1, the survival was 40% (active).
With CCCCN(CCCNC(=O)c1c(C)oc2nc[nH]c(=O)c12)Cc1ccccc1 the survival was 53% (active).
CCCCN(CCCC)C1=C(C(=O)c2ccccc2)N(CC)S(=O)(=O)c2ccccc21 was tested, and the survival was 60% (active).
For CCCCN1C(C(=O)c2ccccc2)=C(OC(=O)CC)c2ccccc2S1(=O)=O, the survival was -4% (active).
CCCCN1C(C(=O)c2ccccc2)=C(OC(C)=O)c2ccccc2S1(=O)=O was tested, and the survival was -4% (active).
For CCCN1C(C(=O)c2ccccc2)=C(OC(=O)c2ccc(F)cc2)c2ccccc2S1(=O)=O, the survival was 31% (active).
CCCCCN1C(C(=O)c2ccccc2)=C(OC(=O)CC)c2ccccc2S1(=O)=O was tested, and the survival was -4% (active).
With CCCCC(=O)OC1=C(C(=O)c2ccccc2)N(CCC)S(=O)(=O)c2ccccc21 the survival was 18% (active).
With CCN1C(C(=O)c2ccccc2)=C(OC(=O)c2ccc(OC)cc2)c2ccccc2S1(=O)=O the survival was 46% (active).
In the case of Cc1ccc(N2CCN(C(=O)NCc3noc4ccccc34)CC2C)cc1 (centres undefined), the survival was 30% (active).
With CC(=O)c1ccc(NC(=O)c2cc(S(=O)(=O)N3CCOCC3)ccc2C)cc1 the survival was 49% (active).
In the case of N#Cc1c(-n2ncnc2-c2cccc(Br)c2)sc2c1CCCCC2, the survival was 23% (active).
For CCOc1ccc(-c2ncnn2-c2sc3c(c2C#N)CCCCC3)cc1, the survival was 5% (active).
In the case of N#Cc1c(-n2ncnc2-c2ccc(Br)cc2)sc2c1CCCCC2, the survival was 2% (active).
For N#Cc1c(-n2ncnc2-c2ccc(F)cc2)sc2c1CCCCC2, the survival was -4% (active).
